A short description of assay [1]: liver-stage malaria parasite growth inhibition, primary screen, cell-based, HepG2, luciferase luminescence, HepG2 viability (AID 624349).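 Note: 100% = mean of DMSO negative control wells on the same plate.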 Conditions: P. berghei liver stage in HepG2, luciferase luminescence, concentration not given here; parasite load remaining: stronger effect = lower value; viability: measured here: HepG2 viability without parasites.
Assay [2] in a line: stimulators of nuclear beta-catenin in C2C12, primary screen, imaging, WNT3A-conditioned medium, mouse C2C12, NPC library (AID 1117326; in the data active = nuclear beta-catenin stimulation mostly above about 4.2%, no sharp cut-off; inactive = mostly below about 10%). The conditions noted are these: stronger effect = higher value.
The nature of assay [3]: stimulators of insulin release from INS-1E, primary screen, cell-based, 5 mM glucose, NPC library (AID 1117329;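 active = compound raises insulin release from rat beta cells at 5 mM glucose, no numeric limit stated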). Conditions: rat INS-1E insulin secretion, at 10 µM, stronger effect = higher value.
A short description of assay [4]: growth inhibition of GSK3B-pretreated HCT116 cells – cell-based, CellTiter-Glo, 0.2 to 20 µM (AID 1117336;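 active = compounds lowering colon cancer cell viability after pretreatment blocking the GSK3B kinase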). Conditions: HCT116 viability after GSK3B inhibitor, at 20 µM, stronger effect = higher value. (In general: ATP-based viability assays read luminescence as a measure of living cells.)
Assay [5] in a line: inhibition of endothelial tube formation, primary screen, imaging, VEGF stimulated, CD31 staining, tube area, NPC library (AID 1117340;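 active = compound that reduces growth-factor-driven endothelial tube area in a mixed cell culture, no cutoff stated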). The conditions noted are these: VEGF-stimulated ADSC/ECFC co-culture, at 10 µM, stronger effect = higher value.
Assay [6] can be described thus: glucagon-like peptide 1 release enhancers, primary assay, NCI-H716 cell line, NPC library (AID 1117341;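 active = compound raises GLP1 secretion from the human gut endocrine cells, with no numeric limit stated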). The conditions noted are these: NCI-H716 cells, at 10 µM, stronger effect = higher value.
The nature of assay [7]: HCT116 colon cancer cell growth inhibition, primary screen, CellTiter-Glo luminescence, NPC library (AID 1117342;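 active = compounds that lower survival of HCT116 colon cancer cells in the luminescence readout, no numeric limit stated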). The conditions noted are these: at 20 µM (top of the series).
Assay [8] can be described thus: CellTiter-Glo luminescent readout of SW480 viability loss, NPC library primary (AID 1117343;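 active = compounds that lower viability of the colon cancer cells in the luminescence readout, with no numeric limit stated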). The conditions noted are these: CellTiter-Glo luminescence; at 20 µM (top of the series).
Assay [9] is described as follows: decreased DLD-1 cellular survival, CellTiter-Glo luminescent readout, NPC compound collection, primary HTS (AID 1117346;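 active = compounds that lower survival of DLD-1 colon cancer cells in the luminescence readout, no cutoff given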). Conditions: DLD-1 viability, CellTiter-Glo luminescence; at 20 µM (top of the series).
Assay [10] concerns the target 6-phosphogluconate dehydrogenase, decarboxylating (Homo sapiens) (UniProt P52209). Kind of assay: 6PGD enzyme inhibitors, primary screen, biochemical, human, recombinant enzyme, NADPH absorbance (AID 1159550;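 active = at least 20% inhibition of 6-phosphogluconate dehydrogenase activity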). Conditions: recombinant 6PGD, NADPH absorbance 341 nm; at 10 µM; stronger effect = higher value.

Results on 11 molecules are retold here after PubChem BioAssay.

The structures appear in SMILES notation. “And” between values parts separate entries of the source, which are not always exact repeats. Equal values may be shown once. More than one record can exist for a structure, and the calls need not agree. The source made the active and inactive calls. Cut-off read from the data, not from the text of the source, unless noted: active = parasite load remaining mostly below about 12% (no sharp cut-off); inactive = mostly above about 10%.

6-phosphogluconate dehydrogenase, decarboxylating (Homo sapiens), sequence (P52209 whole entry, looked up): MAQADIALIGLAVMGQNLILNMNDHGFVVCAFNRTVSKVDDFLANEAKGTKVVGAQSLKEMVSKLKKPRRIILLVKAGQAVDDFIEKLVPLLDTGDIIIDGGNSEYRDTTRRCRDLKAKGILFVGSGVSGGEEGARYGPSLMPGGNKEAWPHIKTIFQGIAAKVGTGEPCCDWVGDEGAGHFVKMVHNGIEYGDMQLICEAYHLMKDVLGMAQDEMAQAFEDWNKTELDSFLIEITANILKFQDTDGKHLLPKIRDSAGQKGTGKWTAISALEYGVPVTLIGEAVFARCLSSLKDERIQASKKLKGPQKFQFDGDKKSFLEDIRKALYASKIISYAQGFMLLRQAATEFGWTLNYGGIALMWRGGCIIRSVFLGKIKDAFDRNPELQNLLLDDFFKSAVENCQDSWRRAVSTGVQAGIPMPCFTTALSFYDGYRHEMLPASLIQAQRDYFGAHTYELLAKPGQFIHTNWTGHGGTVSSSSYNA

Turning to `CC(C)N=C(N)/N=C(\N)Nc1ccc(Cl)cc1`, in [1], the parasite load remaining was 38.3% (inactive) and -0.12% (active). Further, the viability in [1] is 66.1% and 93.4%. Further, the nuclear beta-catenin stimulation is 1.1% (inactive) in assay [2] (at 10 µM) and 0.3% in [2] (stimulation, at 2 µM). Further, the insulin secretion stimulation in [3] is -3.1% (inactive). Further, the viability decrease in [4] is 14.7% (inactive). Besides, the tube area decrease in assay [5] was 1.9% (inactive). For the same molecule, in assay [6], the GLP1 secretion stimulation is 5.1% (inactive). Moreover, in assay [7], the inhibition of viability is 13.5% (inactive). Also, the viability decrease (inhibition) in [8] is 67.6% (active); in assay [9], 27.1% (inactive). For the same molecule, the inhibition in assay [10] was 2.42% (inactive).
With `CC[C@]12CCCN3CCc4c(n(c5ccccc45)C(=O)C1)[C@@H]32`, in [1], the parasite load remaining was 191% (inactive) and 75.4% (inactive). Further, in [1], the viability is 102% and 73.8%. Further, the nuclear beta-catenin stimulation was 35.1% (inactive) in assay [2] (at 10 µM) and 6.2% in assay [2] (stimulation, at 2 µM). Also, in [3], the insulin secretion stimulation was 0.1% (inactive). Besides, the viability decrease in [4] was -29% (inactive). Further, the tube area decrease in [5] is 100% (active). Moreover, in assay [6], the GLP1 secretion stimulation was 7.7% (inactive). Also, in assay [7], the inhibition of viability was 35.7% (inactive). In addition, the viability decrease (inhibition) in [8] is 60% (active); in assay [9], 66.2% (active). Also, the inhibition in assay [10] is -5.24% (inactive).
As to `CC1CCC(NC(=O)N(CCCl)N=O)CC1` (configuration not stated), the parasite load remaining in [1] is 62.2% (inactive) and 25.6% (inactive). In addition, the viability in assay [1] was 87.1% and 108%. The nuclear beta-catenin stimulation in [2] (at 10 µM) was 5.9% (inactive); in [2] (stimulation, at 2 µM) it was 4.9%. In [3], the insulin secretion stimulation was 2% (inactive). For the same molecule, the viability decrease in [4] was -24.4% (inactive). For the same molecule, the tube area decrease in assay [5] was 25.1% (inactive). Moreover, the GLP1 secretion stimulation in assay [6] was 1.7% (inactive). Moreover, the inhibition of viability in [7] is -2.27% (inactive). Besides, the viability decrease (inhibition) in [8] is 12.6% (inactive); in [9], -14.1% (inactive). Moreover, in assay [10], the inhibition is 2.66% (inactive).
For the molecule `O=C(OCc1ccccc1)c1ccccc1`, the parasite load remaining in assay [1] is 82.1% (inactive) and 33.8% (inactive). Besides, in [1], the viability was 68.9% and 89.1%. For the same molecule, the nuclear beta-catenin stimulation was 0.4% (inactive) in assay [2] (at 10 µM) and 2.2% in assay [2] (stimulation, at 2 µM). Moreover, the insulin secretion stimulation in [3] is 0.7% (inactive). Besides, the viability decrease in assay [4] is -5.3% (inactive). Also, the tube area decrease in [5] was 5.6% (inactive). In addition, the GLP1 secretion stimulation in [6] is -2.6% (inactive). Further, in [7], the inhibition of viability was 10.4% (inactive). For the same molecule, the viability decrease (inhibition) in [8] is -12.6% (inactive); in [9] it was -9.1% (inactive). For the same molecule, in assay [10], the inhibition is -0.0939% (inactive).
Regarding `Cc1cc2nc3c(=O)[nH]c(=O)nc-3n(C[C@H](O)[C@H](O)[C@H](O)CO)c2cc1C`, the parasite load remaining in assay [1] is 147% (inactive). The viability in [1] was 99.8%. The nuclear beta-catenin stimulation in [2] (at 10 µM) was 4.5% (inactive); in assay [2] (stimulation, at 2 µM), 2.2%. Moreover, the insulin secretion stimulation in assay [3] is 0.9% (inactive). The viability decrease in assay [4] was -45.7% (inactive). Moreover, in [5], the tube area decrease was 36.1% (inactive). Also, in assay [6], the GLP1 secretion stimulation was -0.4% (inactive). The inhibition of viability in assay [7] is 0.1% (inactive). Also, the figures for the viability decrease (inhibition) in [8] and in [9] were 11.1% (inactive) and -5.4% (inactive), respectively. In assay [10], the inhibition is -2.13% (inactive).
For `CCOc1ccc(Cc2nccc3cc(OCC)c(OCC)cc23)cc1OCC`, the parasite load remaining in assay [1] is 28.9% (inactive) and 13.1% (inactive). In [1], the viability is 78.6% and 42.8%. Besides, the nuclear beta-catenin stimulation in assay [2] (at 10 µM) was 1.8% (inactive); in [2] (stimulation, at 2 µM), 7.1%. The insulin secretion stimulation in assay [3] is 1.2% (inactive). For the same molecule, the viability decrease in assay [4] is -83% (inactive). Moreover, in [5], the tube area decrease is 39.2% (inactive). Further, the GLP1 secretion stimulation in [6] is 4.1% (inactive). The inhibition of viability in [7] was 69.1% (active). Moreover, the viability decrease (inhibition) in assay [8] was 97.9% (active); in [9], 62.3% (active). Further, in assay [10], the inhibition is -5.46% (inactive).
For the molecule `Cc1cc2cc3c(C)cc(=O)oc3c(C)c2o1`, the parasite load remaining in [1] was 179% (inactive) and 284% (inactive) and 171% (inactive). In addition, in [1], the viability was 95.9% and 75.4% and 91.9%. Further, the nuclear beta-catenin stimulation in assay [2] (at 10 µM) is 2.9% (inactive); in [2] (stimulation, at 2 µM), 0.1%. Besides, the insulin secretion stimulation in assay [3] is -0.7% (inactive). In assay [4], the viability decrease was -8.2% (inactive). Moreover, the tube area decrease in assay [5] is 1.6% (inactive). For the same molecule, the GLP1 secretion stimulation in assay [6] was 0.5% (inactive). Further, in [7], the inhibition of viability is 19.9% (inactive). Moreover, the viability decrease (inhibition) was 35.5% (inactive) in assay [8] and -2.3% (inactive) in [9]. Also, in assay [10], the inhibition is -18.4% (inactive).
Turning to `Nc1ccc(S(=O)(=O)NC(=O)c2ccccc2)cc1`, in assay [1], the parasite load remaining was 105% (inactive) and 86.8% (inactive) and 33.6% (inactive). Besides, the viability in assay [1] was 105% and 73% and 95.8%. Also, the nuclear beta-catenin stimulation was 1.5% (inactive) in assay [2] (at 10 µM) and 1.1% in [2] (stimulation, at 2 µM). In addition, in assay [3], the insulin secretion stimulation was -1.7% (inactive). Further, the viability decrease in [4] is -10.1% (inactive). Besides, the tube area decrease in [5] was -16.9% (inactive). Moreover, the GLP1 secretion stimulation in [6] is 0.6% (inactive). Further, the inhibition of viability in [7] is 0.2% (inactive). Moreover, the viability decrease (inhibition) in assay [8] is -9.5% (inactive); in [9], -14.3% (inactive). For the same molecule, in [10], the inhibition is -6.69% (inactive).
In the case of `O=C1c2cccc(O)c2C(=O)c2c(O)cccc21`, the parasite load remaining in [1] was 32.6% (inactive). Further, the viability in assay [1] came out at 96.2%. In addition, the nuclear beta-catenin stimulation is -0.6% (inactive) in assay [2] (at 10 µM) and 8.2% in assay [2] (stimulation, at 2 µM). In addition, the insulin secretion stimulation in assay [3] was -2.2% (inactive). In assay [4], the viability decrease is 21.4% (inactive). For the same molecule, in assay [5], the tube area decrease was 6% (inactive). Besides, the GLP1 secretion stimulation in [6] is 0% (inactive). The inhibition of viability in assay [7] was 21.9% (inactive). Further, the results for the viability decrease (inhibition) in assay [8] and in [9] were 52.4% (active) and 9.7% (inactive), respectively. Besides, the inhibition in [10] was -6.73% (inactive).
For the molecule `O=C(O)[C@@H]1[C@H]2C[C@H]3c4[nH]c5ccccc5c4CCN3C[C@@H]2CC[C@@H]1O`, in assay [1], the parasite load remaining is 106% (inactive) and 85.7% (inactive). For the same molecule, in assay [1], the viability is 104% and 83.6%. For the same molecule, the nuclear beta-catenin stimulation was 0.4% (inactive) in assay [2] (at 10 µM) and 1.8% in assay [2] (stimulation, at 2 µM). Also, the insulin secretion stimulation in assay [3] is -0.3% (inactive). Moreover, the viability decrease in [4] is -25.2% (inactive). For the same molecule, in assay [5], the tube area decrease is 9.1% (inactive). Moreover, the GLP1 secretion stimulation in assay [6] is 0.3% (inactive). Further, the inhibition of viability in [7] was -4.53% (inactive). Moreover, the values for the viability decrease (inhibition) in assay [8] and in [9] were 13% (inactive) and -18.9% (inactive), respectively. In addition, the inhibition in assay [10] was 2.44% (inactive).
Regarding `Nc1ncnc2c1ncn2[C@@H]1O[C@H](COP(=O)(O)O)[C@@H](O)[C@H]1O`, the parasite load remaining in assay [1] was 75.5% (inactive) and 87.1% (inactive). In addition, the viability in assay [1] is 125% and 81%. Further, the nuclear beta-catenin stimulation in [2] (at 10 µM) was 2.4% (inactive); in [2] (stimulation, at 2 µM) it was 3.8%. In assay [3], the insulin secretion stimulation was 0.05% (inactive). The viability decrease in assay [4] is -14.7% (inactive). In addition, in assay [5], the tube area decrease was -5.6% (inactive). Further, the GLP1 secretion stimulation in assay [6] was 4% (inactive). In addition, in assay [7], the inhibition of viability is -14.3% (inactive). Moreover, the results for the viability decrease (inhibition) in assay [8] and in assay [9] were 73.2% (active) and -4.1% (inactive), respectively. Also, the inhibition in [10] was -8.33% (inactive).

What is called viability is a read-out of living cells in per cent, often relative to untreated cells. A word on the inhibition: it is the drop in the measured response relative to a control, in per cent.
